Data on seven compounds can be found in PubChem BioAssay (Tox21).

Assay [1] is described as follows: qHTS assay to identify small molecule antagonists of the estrogen receptor alpha (ER-alpha) signaling pathway using the BG1 cell line in the presence of 0.1 nM 17-beta-estradiol - cell viability counter screen (AID 1259241). Also: nearly all actives have a fitted effect of over 40% in size. In short, it runs like this: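 Viability in VM7Luc4E2 cells after 22 hr compound exposure under 0.1 nM 17beta-estradiol stimulation, by CellTiter-Fluor.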

A short description of assay [2]: qHTS assay to identify small molecule antagonists of the androgen receptor (AR) signaling pathway using the MDA cell line in the presence of 0.5 nM R1881 - cell viability counter screen (AID 1259242). Also: nearly all actives have a fitted effect of over 45% in size. In short, it runs like this:
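MDA-kb2 cells (human breast carcinoma, stably carrying MMTV-luciferase reporter) were exposed to compounds with 0.5 nM R1881 (final) for 16 hr at 37C, 0% CO2; viability then read as live-cell protease fluorescence (CellTiter-Fluor, 30 min) in the same wells.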
In general terms: Quantitative high-throughput screening tests each substance at several concentrations.

Assay [3] addresses Estrogen receptor (Homo sapiens) (UniProt P03372). Kind of assay: qHTS assay to identify small molecule antagonists of the estrogen receptor alpha (ER-alpha) signaling pathway using the BG1 cell line in the presence of 0.1 nM 17-beta-estradiol (AID 1259244). Also: nearly all actives have a fitted effect of over 50% in size. In short, it runs like this:
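VM7Luc4E2 cells (endogenous full-length ER-alpha, stable 4xERE-luciferase) were grown 5 days in phenol red-free medium with charcoal-stripped FBS, then exposed 22 h at 37C to compounds plus 0.1 nM (final) 17beta-estradiol; ONE-Glo luminescence read-out.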

The nature of assay [4]: qHTS assay to identify small molecule phospholipidosis (PLD) inducers (AID 1259344; active = well fitted curve in the direction sought with a large enough effect; an effect the other way counts as inactive or inconclusive; also: potency is read from the fitted curve at half-maximal effect). In short, it runs like this:
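Quantitative HTS in HepG2: compound plus LipidTOX Red dye for 24 h, paraformaldehyde fixation with Hoechst 33342, widefield high-content imaging; amiodarone as positive and DMSO as negative control.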

Assay [5] is described as follows: qHTS assay to identify small molecule HDAC inhibitors (AID 1259364). Also: top concentration of the series differs between compounds; nearly all actives have a fitted effect of over 45% in size. The method, boiled down:
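Wild-type HCT-116 cells were plated overnight, exposed to compounds for 2 h at 37 °C, then given HDAC-Glo class I/II luminogenic reagent for 30 min at room temperature before luminescence was read.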

Assay [6] can be described thus: qHTS assay to identify small molecule HDAC inhibitors - cell viability counter screen (AID 1259365). Also: series mostly up to about 92 µM; nearly all actives have a fitted effect of over 50% in size. In short, it runs like this: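 Cytotoxicity was gauged in wild-type HCT-116 cells after a brief 2hr treatment with DMSO-dissolved compounds at 37C and 5% CO2, using CellTiter-Glo luminescence developed for 30min at room temperature.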
A short description of assay [7]: qHTS assay to identify small molecule agonists of the sonic hedgehog signaling (Shh) pathway - cell viability counter screen (AID 1259366). Also: nearly all actives have a fitted effect of over 50% in size. The method, boiled down:
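Stable Gli1-Luc NIH/3T3 clone, 2,000 cells/well. Compound exposure 24hr at 37C. Read-out: CellTiter-Fluor fluorescence.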

Assay [8] in a line: qHTS assay to identify small molecule antagonists of the sonic hedgehog signaling (Shh) pathway - cell viability counter screen (AID 1259367). Also: nearly all actives have a fitted effect of over 55% in size. The method, boiled down:
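Seed 3T3 Gli1-Luc cells at 2,000 per well; incubate 4 hr; add compound in DMSO, then conditioned medium; incubate at 37C with 5% CO2; add CellTiter-Fluor after 23 hr; read fluorescence 1 hr later.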

Assay [9] is described as follows: qHTS assay to identify small molecule agonists of the sonic hedgehog signaling (Shh) pathway (AID 1259368; calls by dose curve; also: series mostly up to about 92 µM; nearly all actives have a fitted effect of over 15% in size). The method, boiled down: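 NIH/3T3-derived 3T3Gli1-Luc cells carrying a stably integrated Gli1 response element–firefly luciferase reporter were plated, left 4 hr at 37 C, then given compounds in DMSO for 24 hr. Luminescence was read 30 min after adding luciferase reagent.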

Assay [10] in a line: qHTS assay to identify small molecule antagonists of the sonic hedgehog signaling (Shh) pathway (AID 1259369; calls by dose curve; also: nearly all actives have a fitted effect of over 45% in size). In short, it runs like this: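 NIH/3T3-derived 3T3Gli1-Luc cells with stably integrated Gli1-Luc reporter were preincubated 4hr at 37 C, then given compounds in DMSO plus Shh conditioned medium and incubated 24hr. Firefly luciferase luminescence read after 30min reagent at room temperature.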

The target of assay [11] is Estrogen receptor beta (Homo sapiens) (UniProt Q92731). Kind of assay: qHTS assay to identify small molecule agonists of the estrogen receptor beta (ER-beta) signaling pathway (AID 1259377; active = well fitted activation curve with a large enough effect in the signal ratio in the repeat runs, not every such curve was filed as active; the % refers to the signal ratio). In short, it runs like this: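 Measured by fluorescence intensity from a B/G FRET beta-lactamase substrate (2 h, room temperature) in ER-beta-UAS-bla HEK293T cells treated with DMSO-dissolved compounds for 16 hr at 37C and 5% CO2.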
Chain of Estrogen receptor beta (Homo sapiens) (Q92731 whole entry, looked up): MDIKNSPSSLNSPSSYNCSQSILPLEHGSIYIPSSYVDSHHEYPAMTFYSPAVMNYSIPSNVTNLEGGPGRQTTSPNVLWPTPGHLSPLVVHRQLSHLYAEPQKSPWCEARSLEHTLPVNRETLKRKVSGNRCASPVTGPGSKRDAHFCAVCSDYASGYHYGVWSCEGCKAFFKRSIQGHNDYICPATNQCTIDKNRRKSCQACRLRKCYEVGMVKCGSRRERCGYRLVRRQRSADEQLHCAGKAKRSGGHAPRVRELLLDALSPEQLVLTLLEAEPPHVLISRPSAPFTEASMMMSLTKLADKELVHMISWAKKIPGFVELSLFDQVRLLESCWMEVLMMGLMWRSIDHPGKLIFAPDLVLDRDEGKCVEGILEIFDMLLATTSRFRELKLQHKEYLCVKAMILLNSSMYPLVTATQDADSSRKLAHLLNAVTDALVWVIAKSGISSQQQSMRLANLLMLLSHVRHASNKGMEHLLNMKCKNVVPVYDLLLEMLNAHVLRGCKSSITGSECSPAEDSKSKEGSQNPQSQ

Assay [12] has the same target. Kind of assay: qHTS assay to identify small molecule antagonists of the estrogen receptor beta (ER-beta) signaling pathway (AID 1259378; active = well fitted inhibition curve with a large enough effect in the signal ratio in the repeat runs, not every such curve was filed as active; the % refers to the signal ratio; also: potency is read from the fitted curve at half-maximal effect). The method, boiled down:
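ER-beta-UAS-bla HEK293T cells in 2% charcoal-stripped FBS medium treated with compound plus 1nM final 17-beta-estradiol for 16 hr at 37C. Beta-lactamase reporter read by FRET substrate fluorescence after 2 hours at room temperature.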

Assay [13] is described as follows: qHTS assay to identify small molecule agonists of the androgen receptor (AR) signaling pathway in the presence of an antagonist - cell viability counter screen (AID 1259379). Also: series mostly up to about 92 µM; nearly all actives have a fitted effect of over 25% in size. In short, it runs like this:
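MDA-kb2 human breast carcinoma cells (stable MMTV-luciferase, AR/GR responsive) were seeded 3,000 cells/well, pre-incubated 5 hr at 37C without CO2, then given 3.0uM nilutamide and compounds at 15 concentrations for 16 hr. Viability was read by CellTiter-Fluor fluorescence.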

Assay [14] in a line: qHTS assay to identify small molecule agonists of the estrogen receptor beta (ER-beta) signaling pathway - cell viability counter screen (AID 1259380). Also: nearly all actives have a fitted effect of over 30% in size. Also: potency is read from the fitted curve at half-maximal effect. In short, it runs like this:
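ER-beta-UAS-bla HEK293T cells in medium with 2% charcoal-stripped FBS were preincubated 6 hr at 37C, dosed with compound in DMSO for 16 hr, then after the bla read, CellTiter-Glo was added for 30 min at room temperature; luminescence recorded.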

The nature of assay [15]: qHTS assay to identify small molecule antagonists of the estrogen receptor beta (ER-beta) signaling pathway - cell viability counter screen (AID 1259382). Also: nearly all actives have a fitted effect of over 55% in size. Also: potency is read from the fitted curve at half-maximal effect. As to activity change, negative = cytotoxicity: series mostly up to about 92 µM. In short, it runs like this: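 ER-beta-UAS-bla HEK293T cells (2,000/well, 2% charcoal-stripped FBS) were pre-incubated 6 hr at 37C, then given compound plus 1nM final 17-beta-estradiol for 16 hr. Viability was read in the same wells by CellTiter-Glo luminescence after 30 min at room temperature.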

Assay [16] deals with Estrogen receptor (Homo sapiens) (UniProt P03372). Kind of assay: qHTS assay to identify small molecule agonists of the estrogen receptor alpha (ER-alpha) signaling pathway in the presence of an antagonist (AID 1259383; calls by dose curve; also: top concentration of the series differs between compounds; nearly all actives have a fitted effect of over 15% in size). In short, it runs like this: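 VM7Luc4E2 cells (endogenous full-length ER-alpha, 4×ERE-luciferase) were precultured 5 days in phenol red-free medium with 10% charcoal-stripped FBS, given 10.0nM ICI-182,780 (final), then treated with compounds at 15 concentrations for 22hr at 37C; luminescence read with ONE-Glo.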
Chain of Estrogen receptor (Homo sapiens) (P03372 whole entry, looked up): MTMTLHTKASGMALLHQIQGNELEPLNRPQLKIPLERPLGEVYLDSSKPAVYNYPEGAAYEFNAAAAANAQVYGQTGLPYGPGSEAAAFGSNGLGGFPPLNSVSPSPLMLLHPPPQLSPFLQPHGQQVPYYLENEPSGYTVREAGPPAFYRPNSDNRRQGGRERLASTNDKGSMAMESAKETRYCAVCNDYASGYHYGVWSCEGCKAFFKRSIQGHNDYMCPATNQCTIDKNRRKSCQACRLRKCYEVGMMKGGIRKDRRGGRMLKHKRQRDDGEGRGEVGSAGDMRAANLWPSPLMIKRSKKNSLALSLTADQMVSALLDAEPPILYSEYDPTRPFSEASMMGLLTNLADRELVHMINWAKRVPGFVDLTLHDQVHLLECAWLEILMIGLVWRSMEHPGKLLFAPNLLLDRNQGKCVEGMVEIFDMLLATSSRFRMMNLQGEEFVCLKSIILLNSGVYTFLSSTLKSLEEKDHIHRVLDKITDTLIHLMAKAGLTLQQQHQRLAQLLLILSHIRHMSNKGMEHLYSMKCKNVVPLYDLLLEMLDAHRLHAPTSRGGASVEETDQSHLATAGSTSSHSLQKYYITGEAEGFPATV

The nature of assay [17]: qHTS assay to identify small molecule agonists or antagonists of the thyroid stimulating hormone receptor (TSHR) signaling pathway - wild type cell line counter screen (AID 1259384; calls by dose curve). In short, it runs like this: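 Wild-type Hek293 cells, 800/well, 18 h at 37C, then compound with Ro20-1724 for 30 min RT. cAMP by HTRF (cAMP-d2/anti-cAMP cryptate), 1 h RT, fluorescence read. 15 concentrations, triplicates.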

The target of assay [18] is Thyrotropin receptor (Homo sapiens) (UniProt P16473). Kind of assay: qHTS assay to identify small molecule antagonists of the thyroid stimulating hormone receptor (TSHR) signaling pathway (AID 1259385; calls by dose curve; also: nearly all actives have a fitted effect of over 20% in size). The method, boiled down: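 TSHR-HEK293 cells (800/well) plated 18 h, then compounds with Ro20-1724 and TSH at 1.5 ng/mL final, 30 min at room temperature. cAMP quantified by HTRF (cAMP-d2/anti-cAMP-cryptate, 1 h); 15 concentrations in triplicate.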
Chain of Thyrotropin receptor (Homo sapiens) (P16473 whole entry, looked up): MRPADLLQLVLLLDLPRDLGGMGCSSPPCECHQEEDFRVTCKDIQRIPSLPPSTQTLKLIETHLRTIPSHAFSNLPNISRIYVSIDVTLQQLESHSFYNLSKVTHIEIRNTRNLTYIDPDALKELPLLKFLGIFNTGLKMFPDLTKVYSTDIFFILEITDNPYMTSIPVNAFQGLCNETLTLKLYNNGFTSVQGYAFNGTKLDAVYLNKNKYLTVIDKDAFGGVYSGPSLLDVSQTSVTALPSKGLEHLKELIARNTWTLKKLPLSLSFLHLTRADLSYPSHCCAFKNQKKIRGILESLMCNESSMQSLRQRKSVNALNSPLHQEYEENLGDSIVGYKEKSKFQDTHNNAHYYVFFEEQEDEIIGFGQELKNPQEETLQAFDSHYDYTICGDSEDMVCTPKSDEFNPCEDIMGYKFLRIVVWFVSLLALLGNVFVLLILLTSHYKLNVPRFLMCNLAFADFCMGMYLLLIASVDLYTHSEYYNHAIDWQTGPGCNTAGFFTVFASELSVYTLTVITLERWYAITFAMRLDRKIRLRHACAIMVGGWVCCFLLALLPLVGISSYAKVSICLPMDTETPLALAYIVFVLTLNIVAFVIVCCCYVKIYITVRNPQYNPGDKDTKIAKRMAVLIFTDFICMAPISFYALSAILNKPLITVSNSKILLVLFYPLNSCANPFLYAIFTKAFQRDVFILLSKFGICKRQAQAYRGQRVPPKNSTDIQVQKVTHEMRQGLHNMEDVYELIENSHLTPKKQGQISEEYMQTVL

The target of assay [19] is Androgen receptor (Homo sapiens) (UniProt P10275). Kind of assay: qHTS assay to identify small molecule antagonists of the androgen receptor (AR) signaling pathway using the MDA cell line in the presence of 0.5 nM R1881 (AID 1259243). Also: nearly all actives have a fitted effect of over 50% in size. Also: potency is read from the fitted curve at half-maximal effect. In short, it runs like this:
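MDA-kb2 human breast carcinoma cells carrying an MMTV-luciferase reporter (AR- and GR-responsive) were plated, rested 5 hr at 37C, dosed with compounds, then stimulated with 0.5 nM R1881 (final) for 16 hr; luminescence was read after ONE-Glo.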

For assay [20] the target is unchanged. Kind of assay: qHTS assay to identify small molecule agonists of the androgen receptor (AR) signaling pathway in the presence of an antagonist (AID 1259381; calls by dose curve; also: nearly all actives have a fitted effect of over 15% in size; also: potency is read from the fitted curve at half-maximal effect). In short, it runs like this: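 MDA-kb2 human breast carcinoma cells carrying an MMTV-luciferase reporter (AR- and GR-responsive) were treated with compounds at 15 concentrations plus 3.0uM final nilutamide for 16hr at 37C without CO2; luminescence was read after ONE-Glo addition.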

Values without a mark were called inactive. Records with an inconclusive call do not appear. Active and inactive are the calls of the source. Unless noted, calls follow the shape of the dose curve; as a rule, active = well fitted curve in the direction sought with a large enough effect in the repeat runs; inconclusive = weak or mixed curves; inactive = no such curve, though single readings can be large; an effect the other way counts as inactive or inconclusive.
% is scaled to controls: 0 for no effect and ±100 for the full control effect.

Chain of Androgen receptor (Homo sapiens) (P10275 whole entry, looked up): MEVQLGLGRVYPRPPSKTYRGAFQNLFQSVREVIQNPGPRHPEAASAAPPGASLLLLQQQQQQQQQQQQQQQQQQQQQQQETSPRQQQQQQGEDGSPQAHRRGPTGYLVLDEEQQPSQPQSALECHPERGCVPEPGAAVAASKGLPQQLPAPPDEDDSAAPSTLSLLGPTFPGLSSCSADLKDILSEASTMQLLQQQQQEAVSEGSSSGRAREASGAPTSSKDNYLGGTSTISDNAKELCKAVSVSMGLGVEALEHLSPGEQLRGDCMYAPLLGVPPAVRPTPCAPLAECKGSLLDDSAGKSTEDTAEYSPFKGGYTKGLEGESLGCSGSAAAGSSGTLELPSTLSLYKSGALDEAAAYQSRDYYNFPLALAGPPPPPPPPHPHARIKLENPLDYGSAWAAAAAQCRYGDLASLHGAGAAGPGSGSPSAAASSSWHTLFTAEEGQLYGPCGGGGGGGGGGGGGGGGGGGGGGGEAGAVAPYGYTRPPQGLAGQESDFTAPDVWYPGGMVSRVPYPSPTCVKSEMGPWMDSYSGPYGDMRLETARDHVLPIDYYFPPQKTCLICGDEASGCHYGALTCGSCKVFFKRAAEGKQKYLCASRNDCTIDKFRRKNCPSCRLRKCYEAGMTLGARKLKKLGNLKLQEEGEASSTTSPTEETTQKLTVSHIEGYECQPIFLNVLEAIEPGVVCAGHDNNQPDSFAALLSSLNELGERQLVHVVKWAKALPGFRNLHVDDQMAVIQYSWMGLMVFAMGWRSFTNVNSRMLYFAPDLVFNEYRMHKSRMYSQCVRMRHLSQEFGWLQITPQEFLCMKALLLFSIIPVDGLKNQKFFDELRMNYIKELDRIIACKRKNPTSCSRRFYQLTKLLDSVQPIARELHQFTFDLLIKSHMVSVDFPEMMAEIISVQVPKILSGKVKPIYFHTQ

On to `NCC(=O)O`, for which the activity change, negative = cytotoxicity was -1.87% [at 19 µM] in assay [1]; 4.81% [at 19 µM] in assay [6]; 0.351% [at 19 µM] in assay [13]; 4.31% [at 19 µM] in assay [14]; -1.05% [at 19 µM] in assay [15]. The viability change, negative = cytotoxic in assay [2] is -5.8% [at 19 µM]; in assay [7] it was -1.71% [at 19 µM]; in assay [8], 1.33% [at 19 µM]. Further, the Potency entry in assay [3], in [4] and in assay [16] was “inactive” throughout. Further, the activity change, negative = inhibition in assay [5] is -0.526% [at 19 µM]; in assay [10], 20.6% [at 19 µM]; in assay [18] it was 2.94% [at 19 µM]. Also, the activity change in assay [9] is -0.0794% [at 18.9 µM]. The activation in [11] was -2.53% [at 19 µM]. Also, in assay [12], the activity, negative = inhibition was 10% [at 19 µM]. The cAMP activity change in assay [17] is -6.62% [at 18.9 µM, active compounds read high].
For `CCOC(=O)C(=O)CCc1ccccc1`, the Potency entry in assay [1], in assay [2], in assay [19], in assay [3], in assay [5] and in [6] was “inactive” each time. Also, the Potency result in assay [8], in [10], in assay [11], in assay [12], in assay [13] and in assay [14] was “inactive” in each case. The Potency result in assay [20], in [15] and in assay [16] was “inactive” in each case. Also, the outcome in assay [9] was inactive.
On to `Nc1c(CC(=O)O)cccc1C(=O)c1ccc(Br)cc1`, for which the Potency result in assay [1], in assay [2], in [3], in assay [4], in assay [5] and in assay [6] was “inactive” throughout. The Potency entry in [7], in assay [8], in [10], in assay [14], in assay [15] and in assay [16] was “inactive” throughout. The Potency result in assay [17] and in assay [18] was “inactive” throughout. The result in assay [9] was inactive.
On to `CN1CCC(=C2c3ccccc3Sc3ccccc32)CC1`, for which the Potency entry in [1], in [2], in assay [3], in [5], in assay [6] and in [7] was “inactive” each time. The Potency result in assay [8], in [13], in [20] and in [16] was “inactive” each time. Besides, the Potency in [19] is 23.7 µM (active); in assay [4] it was 10 µM (active); in [14], 23.7 µM (active); in [15], 21.1 µM (active). Moreover, the compound was classed as inactive in assay [9].
In the case of `CCC(=O)O[C@]1(C(=O)CCl)[C@@H](C)C[C@H]2[C@@H]3CCC4=CC(=O)C=C[C@]4(C)[C@@]3(F)[C@@H](O)C[C@@]21C`, the Potency result in assay [1], in assay [2], in [3], in [4], in assay [5] and in assay [7] was “inactive” throughout. Further, the Potency entry in [8], in assay [10], in [11], in [15], in assay [16] and in assay [17] was “inactive” each time. Besides, the outcome in assay [9] was inactive. Further, the Potency in assay [12] is 29.8 µM (active); in [20], 0.0007 µM (active).
Consider `N=c1ccn2c(n1)O[C@H]1[C@H](O)[C@@H](CO)O[C@H]12`, for which the Potency entry in [1], in assay [2], in [3], in [4], in [5] and in assay [6] was “inactive” throughout. Further, the Potency entry in assay [8], in assay [10], in assay [13], in assay [14], in assay [15] and in assay [16] was “inactive” in each case. The Potency entry in [17] and in assay [18] was “inactive” throughout. Besides, the result in [9] was inactive.
`O=C(O)c1ccc(S(=O)(=O)O)cc1C(=O)O`: the Potency result in assay [1], in [2], in assay [3], in assay [5], in assay [6] and in [7] was “inactive” in each case. Moreover, the Potency entry in [8], in assay [10], in [11], in [12], in assay [13] and in assay [14] was “inactive” each time. Further, the Potency entry in assay [15], in assay [16], in [17] and in [18] was “inactive” in each case. Also, in assay [9], the call was inactive.
